CHO-K1 Ca PAM = nonselective calcium activators in parental CHO-K1 cells, primary screen, counter-screen for M1 PAM project, cell-based, Fluo-8 calcium fluorescence, full deck, 1536-well; AID 602247, 2012; hit rate 0.02% among 360,000; activation, % at 3 µM; ATP EC20; 0% at ATP EC20, 100% at ATP max;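 active means activation above the run cutoff, the mean activation of all test compounds plus 3 SD, cut at about 40% in these data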;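 further: peak over basal fluorescence ratio in a 140 s read after ATP addition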
CHRM1 antagonist = human M1 muscarinic receptor antagonists, primary screen, CHO-K1 cells, Fluo-8 calcium fluorescence, 1536-well; Muscarinic acetylcholine receptor M1 (Homo sapiens), P11229; CHO-K1 hM1, ACh EC80 antagonist; inhibition, % at 3 µM; hit rate 1.3% among 360,000; AID 588852, 2011;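 active means percent inhibition above its own plate's cutoff, namely the mean of that plate's compound wells plus 3 SD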;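 further: peak over basal fluorescence ratio during 140 s after agonist addition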
Target sequence (P11229 whole entry, looked up): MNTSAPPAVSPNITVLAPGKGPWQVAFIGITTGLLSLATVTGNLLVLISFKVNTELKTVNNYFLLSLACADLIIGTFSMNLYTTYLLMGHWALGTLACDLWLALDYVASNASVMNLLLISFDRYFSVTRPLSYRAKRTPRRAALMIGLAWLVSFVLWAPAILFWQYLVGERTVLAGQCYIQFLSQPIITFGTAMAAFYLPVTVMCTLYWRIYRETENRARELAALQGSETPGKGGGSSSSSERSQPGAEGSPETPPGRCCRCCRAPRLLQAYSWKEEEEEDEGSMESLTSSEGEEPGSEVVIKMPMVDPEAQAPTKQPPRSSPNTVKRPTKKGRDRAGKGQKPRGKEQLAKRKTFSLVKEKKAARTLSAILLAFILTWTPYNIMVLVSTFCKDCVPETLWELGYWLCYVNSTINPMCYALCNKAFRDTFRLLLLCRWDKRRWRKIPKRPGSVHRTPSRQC
M1 PAM = human M1 muscarinic receptor positive allosteric modulators, primary screen, CHO-K1 cells, Fluo-8 calcium fluorescence, 1536-well | activation, % at 3 µM | CHO-K1 hM1, ACh EC20; 0% = ACh EC20, 100% = maximal ACh | Muscarinic acetylcholine receptor M1 (Homo sapiens), P11229 | hit rate 0.088% among 360,000 | AID 588819, 2011; in the data active means activation above about 19%, passing the limit was not always enough
M1 ag parental = counter-screen for M1 agonists: effect in parental CHO-K1 cells. activation, % at 3 µM. Fluo-8 calcium fluorescence; scaled to maximal ATP response, vehicle zero. hit rate 0.48% among 360,000; in the data active means activation above about 15%;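 further: untransfected CHO-K1 host cells lacking M1 receptor as counterscreen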
CHO-K1 Ca antag = nonselective inhibitor or artifact in parental CHO-K1 cells; ATP-induced calcium, Fluo-8 fluorescence; hit rate 0.6% among 360,000; inhibition, % at 3 µM;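 active means inhibition above a per-plate cutoff, the plate's mean sample inhibition plus 3 SD, cut at about 24% in these data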
CHRM1 agonist = human M1 muscarinic receptor agonists, primary screen, Fluo-8 calcium fluorescence, CHO-K1 cells, HTS; Muscarinic acetylcholine receptor M1 (Homo sapiens), P11229; CHO-K1 hM1, agonist mode; 0% DMSO, 100% acetylcholine EC100; activation, % at 3 µM; hit rate 0.33% among 360,000;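 active means activation above the run's mean compound activation plus 3 SD, cut at about 16% in these data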;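 further: peak over basal fluorescence ratio within a 140 s kinetic read after compound addition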
Of the large screens only hits and unclear results are named; the others gave an inactive call. Hits are enriched below; roughly 2.4% of the tested compounds scored in any of these assays.

CC(C)Cc1ccc(C(C)C(=O)Nc2cccnc2)cc1 (stereo not drawn)	CHRM1 antagonist 32, M1 ag parental 16
COc1ccccc1OCCNC(=O)CCNS(=O)(=O)c1ccc(C)cc1	none
CC1CCCN(CC(=O)N2c3ccccc3Sc3ccccc32)C1 (stereo not drawn)	CHRM1 antagonist 81.3
CCNc1nc(NC(C)C)nc(N(C#N)Cc2ccccc2)n1	M1 ag parental 16
CCn1cc(/C=N/NS(=O)(=O)c2ccc(OC)cc2)c(C)n1	CHRM1 agonist 21
C/C=C(\C)C(=O)OC1[C@H](OC(C)=O)C2(CO)C(CC1(C)C)C1=CCC3C4(C)CCC(O[C@@H]5O[C@H](C(=O)O)[C@@H](O[C@@H]6O[C@H](CO)[C@@H](O)[C@H](O)[C@H]6O)[C@H](O)[C@H]5O[C@H]5O[C@H](CO)[C@@H](O)[C@H](O)[C@H]5O)[C@](C)(CO)C4CCC3(C)[C@]1(C)C[C@H]2O (stereo partly drawn)	CHRM1 antagonist 104, M1 ag parental 98, CHO-K1 Ca antag 102, CHRM1 agonist 93
O=C(COC(=O)c1cccc(Br)c1)NCc1ccco1	none
CC(C)Oc1ccc(C(=O)Nc2ccc(N3CCCC3)cc2)cc1	CHRM1 antagonist 29
CCN=C1SC(CC(=O)Nc2ccc3c(c2)OCO3)C(=O)N1CC (stereo not drawn)	CHRM1 antagonist 28
O=C(NCC(=O)c1ccccc1)OCc1ccc([N+](=O)[O-])cc1	none
CCN1C(=O)c2cccc3c(Cl)ccc(c23)C1=O	none
CCc1ccc(C(O)c2ncc(-c3ccccc3F)[nH]2)cc1 (stereo not drawn)	none
CCOc1cccc(CN2CCC(Oc3ccc(C(=O)NCc4ccccn4)cc3)CC2)c1	CHRM1 antagonist 77
O=C(CSc1nnc(-c2cccs2)n1-c1ccccc1)N1CCCC1	none
COc1ccc(CNCCNC(=O)c2nonc2N)cc1OC	none
CC(=O)c1ccc(OCCCC(=O)OCC(=O)N2CCN(S(=O)(=O)c3ccc(C)cc3C)CC2)cc1	CHRM1 antagonist 29, M1 ag parental 18
COc1cnn(-c2ccc(C)cc2)c(=O)c1Br	none
CCC(C)NC(=O)c1ccc(N2CC3CC(C2)c2cccc(=O)n2C3)c(NC(=O)c2c(F)cccc2F)c1 (stereo not drawn)	CHRM1 agonist 22
COc1cc2c(cc1Cl)/C(=C\CCN(C)C)c1ccccc1S2	CHRM1 antagonist 66.1
CCCCS/C(=C(/C#N)C(N)=O)c1cc2c([nH]1)CCCC2	CHRM1 antagonist 25.0
CCCc1c(C(=O)N/N=C/c2ccc(OCc3ccc(F)cc3)cc2)nnn1-c1nonc1N	none
CC(=O)c1c(C)[nH]c(C(=O)OCCCCN2C(=O)c3ccccc3C2=O)c1C	CHRM1 antagonist 39.6, CHO-K1 Ca antag 33.2
O=c1c2ccccc2nc(/C=C/c2ccc([N+](=O)[O-])cc2)n1CCCO	none
O=C(CCN1C(=O)c2ccccc2S1(=O)=O)NCc1ccc(F)cc1	none
CN1CCN(C(CNC(=O)C(=O)NC2CCCC2)c2ccc(F)cc2)CC1 (stereo not drawn)	CHO-K1 Ca antag 52.5
CCN=C1SC(CC(=O)NCC)C(=O)N1CC (stereo not drawn)	none
CCCCSc1nc2[nH]ncc2c(=O)[nH]1	none
Cc1cc(C(=O)Nc2ccc(S(=O)(=O)N3CCCC3)cc2)cs1	CHO-K1 Ca antag 25.2
CC(C)(C)NS(=O)(=O)c1ccc2nc(NC(=O)c3ccc(N4C(=O)CCC4=O)cc3)sc2c1	M1 ag parental 15
CSc1ccccc1C(=O)OCC(=O)Nc1c(C)n(C)n(-c2ccccc2)c1=O	none
Cn1nc(C(C)(C)C)cc1C(=O)NCc1ccc(N2CCCC2=O)cc1	CHO-K1 Ca antag 29
O=c1/c(=C/c2cccc3ccccc23)sc2ncnn12	CHO-K1 Ca antag 28
COc1ccc(N(Cc2ccccc2)C(=O)CSc2nnc(Cn3nnc4ccccc43)o2)cc1	none
CC(=O)Nc1cccc(-c2cc(N3CCN(CCO)CC3)n3nccc3n2)c1	none
CC1(c2ccc(OC(F)F)cc2)NC(=O)N(CC(=O)Nc2ccccc2)C1=O (stereo not drawn)	CHRM1 antagonist 26, M1 ag parental 46, CHRM1 agonist 46
CN(C)CCC1c2ccc(Cl)cc2CCc2cccnc21 (stereo not drawn) (tested in a mixture with another compound)	CHRM1 antagonist 49
COCc1cc(C)nc(SCC[N+](C)(C)CC(=O)c2ccc(Br)cc2)c1C#N	CHRM1 antagonist 70
Cc1noc(C)c1C(c1ccccc1)S(=O)(=O)c1ccccc1 (stereo not drawn)	CHO-K1 Ca antag 28
CCOC(=O)Cn1nc(C)c(NC(=O)CCc2ccc(OC)cc2)c1C	M1 ag parental 17
Cc1ccccc1-c1nc2cc(N)ccc2o1	none
OC(COc1ccccc1)CN1CCN(C(c2ccccc2)c2ccccc2)CC1 (stereo not drawn)	none
Cc1cc(N2CCCCC2)nc2ccccc12	none
CC(=O)Nc1ccc(S(=O)(=O)N(C)CC(=O)N/N=C/c2ccncc2)cc1	none
COC1OC(c2ccccc2)=C(c2cnc(N)nc2)c2ccc(F)cc21 (stereo not drawn)	none (no result: CHRM1 antagonist, M1 PAM, CHRM1 agonist)
CCN(CC)c1ccc(C2CC(=O)NC3=C2C(=O)CC(C)(C)C3)cc1 (stereo not drawn)	CHRM1 antagonist 26
CSc1ncccc1C(=O)Nc1ccc2c(c1)OCCO2	none
CSc1ccc(C(=O)N2CCc3ccc(NC(=O)c4ccccn4)cc3C2)cc1	none
O=C1c2cccc3c([N+](=O)[O-])ccc(c23)C(=O)N1c1nccs1	CHRM1 antagonist 24
Cc1ccc(S(=O)(=O)N2CCN(C(=O)COC(=O)CCOc3ccccc3C)CC2)c(C)c1	none
O=C(C#Cc1cccc([N+](=O)[O-])c1)c1ccccc1	CHO-K1 Ca antag 27.3

Screening data: PubChem, The Scripps Research Institute Molecular Screening Center
